This passage reports Potency and activation results from PubChem BioAssay (Tox21).

The nature of experiment [1]: qHTS assay for identifying genotoxic compounds that show differential cytotoxicity against isogenic chicken DT40 cell lines with known DNA damage response pathways - wild type cell line (AID 743012). Note: nearly all actives have a fitted effect of over 60% in size. Note: potency is the fitted concentration of half-maximal effect. In a few lines: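 Endpoint: CellTiter-Glo luminescence, 30 min RT. Cells: wild type DT40, 300/well. Exposure: compounds in DMSO, 40 h, 37 C/5% CO2, after ~0.5 h pre-incubation.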
(Quantitative high-throughput screening tests each substance at several concentrations.)

The nature of experiment [2]: qHTS assay for identifying genotoxic compounds that show differential cytotoxicity against isogenic chicken DT40 cell lines with known DNA damage response pathways - Rev3 mutant cell line (AID 743014). Note: nearly all actives have a fitted effect of over 55% in size. Note: potency is the fitted concentration of half-maximal effect.
Experiment [3] is described as follows: qHTS assay for identifying genotoxic compounds that show differential cytotoxicity against isogenic chicken DT40 cell lines with known DNA damage response pathways - Rad54/Ku70 mutant cell line (AID 743015). Note: nearly all actives have a fitted effect of over 60% in size. Note: potency is the fitted concentration of half-maximal effect.
In experiment [4] the target is Androgen receptor (Homo sapiens) (UniProt P10275). The experiment is described as follows: qHTS assay to identify small molecule antagonists of the androgen receptor (AR) signaling pathway (AID 743035; active = well fitted inhibition curve with a large enough effect in the signal ratio in the repeat runs, not every such curve was filed as active; inconclusive = weak or mixed curves, or effect the other way; inactive = no such curve, though single readings can be large or run the other way; the % refers to the signal ratio; note: potency is the fitted concentration of half-maximal effect). In a few lines:
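R1881 agonist challenge of a HEK293 UAS-beta-lactamase AR reporter line in the presence of compound (16 h, 37C); signal taken as FRET fluorescence after 2 h with LiveBLAzer B/G substrate at room temperature.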

For experiment [5] the target is unchanged. The experiment is described as follows: qHTS assay to identify small molecule agonists of the androgen receptor (AR) signaling pathway using the MDA cell line (AID 743040; note: nearly all actives have a fitted effect of over 20% in size). In outline:
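Luciferase read-out, ONE-Glo, 30 min RT. Cells: MDA-kb2 AR-luc, MMTV promoter with AR and GR response elements. Compound exposure 16 h, 37C, 0% CO2, after 5 h pre-incubation. qHTS agonist mode.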

A short description of experiment [6]: qHTS assay to identify small molecule antagonists of the androgen receptor (AR) signaling pathway using the MDA cell line - cell viability counter screen (AID 743041; note: nearly all actives have a fitted effect of over 45% in size; note: potency is the fitted concentration of half-maximal effect). In outline:
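Cytotoxicity counter screen: MDA-kb2 AR-luc cells, compound + R1881, 16 h, 37C, 0% CO2; CellTiter-Fluor added at 15.5 h, fluorescence read after 30 min.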

Experiment [7] concerns the target Androgen receptor (Homo sapiens) (UniProt P10275). Nature of the experiment: qHTS assay to identify small molecule antagonists of the androgen receptor (AR) signaling pathway using the MDA cell line (AID 743042; note: nearly all actives have a fitted effect of over 55% in size; note: potency is the fitted concentration of half-maximal effect). In a few lines: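 MDA-kb2 breast carcinoma cells carrying MMTV-luciferase (AR/GR responsive) were co-treated with compounds and the agonist R1881 for 16 h at 37C. Inhibition read as ONE-Glo luminescence; CellTiter-Fluor fluorescence measured in parallel for cytotoxicity.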

The subject of experiment [8] is thyroid hormone receptor (rat, GH3 cells). The experiment is described as follows: qHTS assay to identify small molecule agonists of the thyroid receptor (TR) signaling pathway (AID 743066; calls by dose curve).
The target of experiment [9] is Estrogen receptor (Homo sapiens) (UniProt P03372). The experiment is described as follows: qHTS assay to identify small molecule agonists of the estrogen receptor alpha (ER-alpha) signaling pathway (AID 743075; calls by dose curve;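 note: HEK293 GripTite cells with ER-alpha and UAS-driven beta-lactamase reporter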; note: potency is the fitted concentration of half-maximal effect). The note with it: HEK293 ER-alpha-UAS-bla, beta-lactamase FRET ratio, 18 h; activation: at 70.1 µM (top of the series).
Chain of Estrogen receptor (Homo sapiens) (P03372 whole entry, looked up): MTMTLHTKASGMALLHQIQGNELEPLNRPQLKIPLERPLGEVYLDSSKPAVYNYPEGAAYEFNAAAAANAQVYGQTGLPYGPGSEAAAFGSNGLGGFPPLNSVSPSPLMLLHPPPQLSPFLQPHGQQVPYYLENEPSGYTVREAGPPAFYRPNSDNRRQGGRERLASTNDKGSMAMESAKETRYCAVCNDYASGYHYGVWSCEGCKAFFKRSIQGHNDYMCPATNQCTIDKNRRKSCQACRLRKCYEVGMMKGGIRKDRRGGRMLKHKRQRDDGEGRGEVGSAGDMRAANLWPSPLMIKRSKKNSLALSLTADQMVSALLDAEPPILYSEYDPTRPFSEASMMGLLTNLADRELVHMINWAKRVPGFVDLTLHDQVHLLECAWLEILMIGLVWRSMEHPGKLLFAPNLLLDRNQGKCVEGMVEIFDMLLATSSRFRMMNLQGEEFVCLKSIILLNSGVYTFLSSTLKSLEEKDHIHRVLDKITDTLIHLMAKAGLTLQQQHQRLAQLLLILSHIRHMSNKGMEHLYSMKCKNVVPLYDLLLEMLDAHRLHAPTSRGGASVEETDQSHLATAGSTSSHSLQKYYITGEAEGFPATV
Experiment [10] has the same target. The experiment is described as follows: qHTS assay to identify small molecule agonists of the estrogen receptor alpha (ER-alpha) signaling pathway using the BG1 cell line (AID 743079). Note: nearly all actives have a fitted effect of over 20% in size. Note: potency is the fitted concentration of half-maximal effect. The note with it: BG1Luc4E2 cells, ERE-luciferase agonist, 22 h.
Experiment [11] is described as follows: qHTS assay to identify small molecule antagonists of the estrogen receptor alpha (ER-alpha) signaling pathway using the BG1 cell line (AID 743080; calls by dose curve;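 note: BG1 cells stimulated with 17beta-estradiol alongside compound; nearly all actives have a fitted effect of over 25% in size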; note: potency is the fitted concentration of half-maximal effect). In a few lines: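 After 5 days in phenol-red-free 10% charcoal-stripped FBS medium, BG1-Luc-4E2 cells were seeded, left 24 h at 37 C, co-treated with compounds and 17beta-estradiol for 21.5 h, then assayed for viability and luciferase.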

The nature of experiment [12]: qHTS assay to identify small molecule antagonists of the estrogen receptor alpha (ER-alpha) signaling pathway using the BG1 cell line - cell viability counter screen (AID 743081).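 Note: compound given together with 17beta-estradiol as the ER stimulus; nearly all actives have a fitted effect of over 45% in size.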
Experiment [13] addresses Aromatase (Homo sapiens) (UniProt P11511). Nature of the experiment: qHTS assay to identify aromatase inhibitors (AID 743083). Note: nearly all actives have a fitted effect of over 55% in size. Note: potency is the fitted concentration of half-maximal effect.
Experiment [14] is described as follows: qHTS assay to identify small molecule antagonists of the androgen receptor (AR) signaling pathway - cell viability counter screen (AID 743033; note: nearly all actives have a fitted effect of over 45% in size; note: potency is the fitted concentration of half-maximal effect).
Experiment [15] concerns the target Androgen receptor (Homo sapiens) (UniProt P10275). Nature of the experiment: qHTS assay to identify small molecule agonists of the androgen receptor (AR) signaling pathway (AID 743036; active = well fitted activation curve with a large enough effect in the signal ratio in the repeat runs, with a control signal flat, not every such curve was filed as active; inconclusive = weak or mixed curves, or effect the other way; inactive = no such curve, though single readings can be large or run the other way; the % refers to the signal ratio). In a few lines:
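Cell-based FRET reporter assay: HEK293 line with a UAS-beta-lactamase construct, compounds added in DMSO, 16 h exposure at 37C, then 2 h substrate step at room temperature and fluorescence intensity read.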

Experiment [16] can be described thus: qHTS assay to identify small molecule antagonists of the thyroid receptor (TR) signaling pathway - cell viability counter screen (AID 743064). Note: nearly all actives have a fitted effect of over 50% in size. Note: potency is the fitted concentration of half-maximal effect. In outline:
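In rat pituitary GH3.TRE-Luc reporter cells co-exposed to compound and 1 nM T3 for 23.5 h, cytotoxicity was assessed with CellTiter-Fluor in the same wells, read by fluorescence.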

Experiment [17] in a line: qHTS assay to identify small molecule antagonists of the thyroid receptor (TR) signaling pathway (AID 743065). Note: nearly all actives have a fitted effect of over 55% in size. Note: potency is the fitted concentration of half-maximal effect. In a few lines: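 GH3.TRE-Luc rat pituitary cells (two TREs driving luciferase) were dosed with compound, then stimulated with 1 nM T3 (final) for 23.5 h at 37 C. ONE-Glo luminescence was the read-out, with CellTiter-Fluor fluorescence as the cytotoxicity counter-screen.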

The target of experiment [18] is Estrogen receptor (Homo sapiens) (UniProt P03372). Nature of the experiment: qHTS assay to identify small molecule antagonists of the estrogen receptor alpha (ER-alpha) signaling pathway (AID 743069; active = well fitted curve in the direction sought with a large enough effect in the signal ratio in the repeat runs, not every such curve was filed as active; inconclusive = weak or mixed curves, or effect the other way; inactive = no such curve, though single readings can be large or run the other way; the % refers to the signal ratio; note: potency is the fitted concentration of half-maximal effect). In a few lines: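 Beta-lactamase FRET fluorescence is read after 2 hr at room temperature with LiveBLAzer B/G substrate. Before that, ER-alpha-bla HEK293 cells sit 4 hr after plating, then receive compound plus 17beta-estradiol and incubate 18 hr at 37C.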

Experiment [19] in a line: qHTS assay to identify small molecule antagonists of the estrogen receptor alpha (ER-alpha) signaling pathway - cell viability counter screen (AID 743074; calls by dose curve;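 note: HEK293 cells carrying ER-alpha-UAS-bla reporter stimulated with 17beta-estradiol; nearly all actives have a fitted effect of over 45% in size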; note: potency is the fitted concentration of half-maximal effect).

Values joined by “and” are separate entries in the source; they are usually repeats but may differ in a detail not shown here. Identical values can stand only once. More than one record can exist for a structure, and the calls need not agree. Active and inactive are the calls of the source. Unless noted, calls come from the whole dose curve; as a rule, active = well fitted curve in the direction sought with a large enough effect in the repeat runs; inconclusive = weak or mixed curves; inactive = no such curve, though single readings can be large; an effect the other way counts as inactive or inconclusive.
% is set by controls: 0 for no effect and ±100 for the full control effect.

Chain of Androgen receptor (Homo sapiens) (P10275 whole entry, looked up): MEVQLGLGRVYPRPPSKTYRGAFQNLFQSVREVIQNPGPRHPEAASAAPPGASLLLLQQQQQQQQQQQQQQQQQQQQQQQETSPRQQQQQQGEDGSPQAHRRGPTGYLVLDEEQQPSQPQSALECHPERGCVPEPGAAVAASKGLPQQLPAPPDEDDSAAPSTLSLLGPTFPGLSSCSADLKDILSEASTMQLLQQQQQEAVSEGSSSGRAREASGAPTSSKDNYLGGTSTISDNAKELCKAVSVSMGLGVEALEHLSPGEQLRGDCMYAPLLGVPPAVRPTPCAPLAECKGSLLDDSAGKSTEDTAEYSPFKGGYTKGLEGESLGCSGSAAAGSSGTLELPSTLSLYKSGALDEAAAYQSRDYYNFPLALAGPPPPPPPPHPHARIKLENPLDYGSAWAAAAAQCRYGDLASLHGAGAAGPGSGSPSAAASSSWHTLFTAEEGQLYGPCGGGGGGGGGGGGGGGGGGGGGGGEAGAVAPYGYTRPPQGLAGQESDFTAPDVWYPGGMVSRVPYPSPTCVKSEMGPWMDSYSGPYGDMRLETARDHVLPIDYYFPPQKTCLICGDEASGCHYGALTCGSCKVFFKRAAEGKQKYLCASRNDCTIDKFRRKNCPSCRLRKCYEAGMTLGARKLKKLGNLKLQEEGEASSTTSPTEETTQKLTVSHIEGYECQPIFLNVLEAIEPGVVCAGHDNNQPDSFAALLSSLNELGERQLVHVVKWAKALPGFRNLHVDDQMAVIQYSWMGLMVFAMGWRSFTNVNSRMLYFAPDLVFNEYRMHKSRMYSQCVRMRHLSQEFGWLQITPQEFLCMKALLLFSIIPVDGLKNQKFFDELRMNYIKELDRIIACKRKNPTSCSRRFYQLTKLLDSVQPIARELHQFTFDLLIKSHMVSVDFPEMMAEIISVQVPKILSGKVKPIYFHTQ
Chain of Aromatase (Homo sapiens) (P11511 whole entry, looked up): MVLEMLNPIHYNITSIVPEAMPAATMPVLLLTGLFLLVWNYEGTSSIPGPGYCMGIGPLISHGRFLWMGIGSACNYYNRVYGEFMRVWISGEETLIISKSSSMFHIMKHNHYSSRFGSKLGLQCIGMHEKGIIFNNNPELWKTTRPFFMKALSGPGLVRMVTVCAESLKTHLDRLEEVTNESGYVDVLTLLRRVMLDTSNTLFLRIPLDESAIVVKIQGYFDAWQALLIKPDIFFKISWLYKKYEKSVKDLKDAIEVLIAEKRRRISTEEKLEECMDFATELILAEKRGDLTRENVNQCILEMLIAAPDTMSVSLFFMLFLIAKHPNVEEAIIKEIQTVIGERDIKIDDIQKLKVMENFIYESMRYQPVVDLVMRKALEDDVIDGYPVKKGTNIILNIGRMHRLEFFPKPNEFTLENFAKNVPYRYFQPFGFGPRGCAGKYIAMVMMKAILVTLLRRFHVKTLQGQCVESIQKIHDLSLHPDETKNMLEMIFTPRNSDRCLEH

As to `CSc1ccc(/C=C2/C(C)=C(CC(=O)O)c3cc(F)ccc32)cc1`, the Potency entry in [1], in experiment [2], in experiment [3], in experiment [4], in experiment [5] and in experiment [6] was “inactive” each time. Further, the Potency entry in experiment [7], in [8], in experiment [9], in experiment [11], in experiment [12] and in experiment [13] was “inactive” each time. In addition, the activation in [10] (at 70.3 µM (top of the series)) is -0.897% (inactive).
Take `ON=C1CCCC1`: the Potency result in experiment [1], in [2], in experiment [3], in experiment [14], in experiment [4] and in experiment [15] was “inactive” in each case. The Potency entry in experiment [5], in experiment [6], in experiment [7], in [16], in [17] and in [8] was “inactive” each time. For the same molecule, the Potency result in experiment [18], in [19], in experiment [9], in [11], in experiment [12] and in experiment [13] was “inactive” throughout. Moreover, the activation in [10] (at 95 µM (top of the series)) is 13.6% (inactive).
As to `Nc1ccc2c3c(cccc13)-c1ccccc1-2`, the Potency in experiment [1] is 61.8 µM (active); in experiment [2], 27.6 µM (active); in experiment [3] it was 55 µM (active); in experiment [17] it was 43.7 µM (active); in experiment [10] it was 8.72 µM (active). In addition, the Potency entry in experiment [14], in experiment [5], in experiment [7] and in experiment [8] was “inactive” in each case.
Consider `CC[C@H](c1ccc(O)cc1)[C@@H](CC)c1ccc(O)cc1`, for which the Potency is 12.2 µM (active) in [1]; 10.1 µM (active) and 13.7 µM (active) in experiment [2]; 19.3 µM (active) in [3]; 8.11 µM (active) and 21.9 µM (active) in [4]; “inactive and 54.5 µM (active)” in experiment [7]; 30.6 µM (active) in experiment [16]. Also, the Potency in experiment [17] is 19.3 µM (active); in experiment [9], 0.0002 µM [inconclusive] (active); in experiment [11], 68.6 µM (active); in experiment [13], “inactive and 27.3 µM (active)”. Besides, the Potency result in experiment [14], in [15], in experiment [5], in [6], in [8] and in experiment [18] was “inactive” in each case. Also, the Potency entry in experiment [19] and in experiment [12] was “inactive” in each case. For the same molecule, the values for the activation in experiment [9], in [10] (at 32.5 µM (top of the series)) and in experiment [10] (at 70.3 µM (top of the series)) were 38.2% [inconclusive] (active), 58.6% (active) and -55.2% (active), respectively.
With `COc1ccc(-c2ccc3cc(C(=O)O)ccc3c2)cc1C12CC3CC(CC(C3)C1)C2`, the Potency entry in experiment [1], in experiment [2], in experiment [3], in [14], in experiment [8] and in [19] was “inactive” each time. Moreover, the Potency entry in experiment [9] and in experiment [12] was “inactive” throughout. For the same molecule, the Potency in experiment [16] is 1.68 µM (active); in [18] it was 7.56 µM [inconclusive] (active); in experiment [11] it was 0.376 µM (active). Further, in experiment [10] (at 70.3 µM (top of the series)), the activation was -4.61% (inactive).
On to `O=c1[nH]sc2ccccc12`, for which the Potency in experiment [1] was 0.433 µM (active); in [2] it was 0.433 µM (active); in experiment [3] it was 0.686 µM (active); in experiment [14] it was 24.5 µM (active); in experiment [16], 5.45 µM (active); in experiment [17] it was 3.06 µM (active). Besides, the Potency in experiment [13] is 30.6 µM (active). Besides, the Potency result in experiment [18], in experiment [19], in experiment [9], in [11] and in [12] was “inactive” throughout. For the same molecule, the activation in experiment [10] (at 70.3 µM (top of the series)) is -22% (inactive).
Regarding `O=C1C=CC(=O)N1c1ccc(Cc2ccc(N3C(=O)C=CC3=O)cc2)cc1`, the Potency in [1] is 0.969 µM (active); in [2], 1.22 µM (active); in [3] it was 1.54 µM (active); in [14], 17.4 µM (active); in [6], 54.5 µM (active); in [16] it was 10.9 µM (active). In addition, the Potency in experiment [17] is 8.63 µM (active); in experiment [19], 21.9 µM (active); in experiment [13], 9.69 µM (active). Further, the Potency entry in experiment [8] and in experiment [12] was “inactive” each time.
With `CSc1ccc2c(c1)C(N1CCN(C)CC1)Cc1ccccc1S2` (configuration not stated), the Potency was 5.96 µM (active) in experiment [1]; 6.68 µM (active) in [2]; 9.44 µM (active) in [3]; 7.5 µM (active) in [16]; 8.41 µM (active) in experiment [17]. For the same molecule, the Potency result in [6], in experiment [9], in [11] and in experiment [12] was “inactive” throughout. The activation in experiment [10] (at 70.3 µM (top of the series)) is -16.2% (inactive).
With `CC(C)OC(=O)c1cc2c(OCC(O)CNC(C)(C)C)cccc2[nH]1` (configuration not stated), the Potency in experiment [1] is 23.7 µM (active); in experiment [3] it was 26.6 µM (active); in experiment [16], 13.3 µM (active); in experiment [17] it was 21.1 µM (active). Besides, the Potency result in experiment [14], in experiment [4], in experiment [5], in experiment [6], in [7] and in [8] was “inactive” in each case. Besides, the Potency result in experiment [19], in experiment [12] and in experiment [13] was “inactive” throughout.
Consider `CCCCCCCCn1sc(Cl)c(Cl)c1=O`, for which the Potency in experiment [1] was 0.433 µM (active); in experiment [3], 0.686 µM (active); in experiment [14], 6.16 µM (active); in experiment [16] it was 27.3 µM (active); in [17] it was 27.3 µM (active); in [13], 4.86 µM (active). Besides, the Potency entry in [6], in [8] and in experiment [9] was “inactive” each time.
Consider `CCOC(=O)c1nc(C(Cl)(Cl)Cl)n(-c2ccc(Cl)cc2Cl)n1`, for which the Potency in [1] was 48.6 µM (active); in experiment [2], 34.4 µM (active); in [3], 30.6 µM (active); in experiment [14], 49 µM (active); in [7] it was 68.6 µM (active); in [17], 68.6 µM (active). In addition, the Potency in experiment [13] was 61.1 µM (active). In addition, the Potency entry in experiment [5], in experiment [6], in experiment [19], in experiment [9] and in experiment [11] was “inactive” each time.
